# This is part of a sample that, as a whole, favours compounds with a hit. Of some 79,000 tested, about 15% had one in any assay. Active and inactive are the calls of the source. Rule as the data show it: active = growth inhibition above about 70%; inactive = the rest. Where a SMILES comes first, the peptide text is derived from it. The star is where a group is joined. Cbz = O=C(OCc1ccccc1)*
# Assay: NCI Yeast Anticancer Drug Screen. Data for the sgs1 mgt1 strain (AID 161);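 also: 0% = growth of cultures given vehicle only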
# Conditions: S. cerevisiae sgs1 mgt1 strain, at 50.0 µM, hits give high values
# Procedure, shortened: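 Test agents were incubated with a DNA-repair-mutant yeast strain. Growth was then read and compared against vehicle-treated controls.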
row,Structure (SMILES),growth inhibition
1,Cc1ccc(S(=O)(=O)C23N=NC(C)(C)C2C2CCC3C2)cc1 (stereo not given),1.1% (inactive)
2,Cc1cc(=O)oc2c(-c3ccccc3)nnc(Cl)c12,16.2% (inactive)
3,O=C1CCC2(c3ccccc3)Nc3ncccc3N12 (stereo not given),6.6% (inactive)
4,CCOc1nc(C)cc(C(=O)OC)c1C#N,19.6% (inactive)
5,CC(=O)Nc1ccc(/C=N/Nc2c3ccccc3nc3ccccc23)cc1,0.3% (inactive)
6,COc1c2c(cc3c1[C@@H]1Oc4c(ccc(O)c4CC=C(C)C)[C@@H]1CO3)OC(C)(C)C=C2,36.9% (inactive)
7,C=CS(=O)(=O)CCCCCCCCCCCCCC,28.9% (inactive)
8,Cc1nc(N)c2c(n1)C(Cc1ccccc1)N(C(=O)c1ccccc1)C2 (stereo not given),-24.1% (inactive)
9,CC(=O)Oc1c(C)cc2c(c1C)C(C)CN2C(C)=O (stereo not given),-24.6% (inactive)
10,Cc1c(N(C)C)ccc2c(=O)c3cccc(CC(=O)O)c3oc12,-5.35% (inactive)
11,COc1cc2c(cc1OC)C(c1ccccc1CCCCl)=NCC2,-25.1% (inactive)
12,CC1(C2(C)SCCS2)SCCS1,-1% (inactive)
13,ON=C1CCN(c2ccccc2)CC1,-10.4% (inactive)
14,N/N=C(\c1ccccc1)C(Nc1ccccc1)c1ccccc1 (stereo not given),-2.05% (inactive)
15,CCC(O)C(CC)[N+](=O)[O-] (stereo not given),-2.75% (inactive)
16,CCCCCCCCCCCCOc1ccc(Sc2ccc([N+](=O)[O-])cc2)cc1,35.1% (inactive)
17,CC(C(=O)c1ccncc1)c1ccccn1 (stereo not given),-25.4% (inactive)
18,Cc1cccc(N2CCN(S(C)(=O)=O)CC2)c1,0.3% (inactive)
19,CC(O)(C#Cc1ccccc1)c1nc2ccccc2s1 (stereo not given),-4.95% (inactive)
20,CCc1ccc[n+](CCc2c[nH]c3ccccc23)c1,-10% (inactive)

row,Structure (SMILES),growth inhibition
1,O=C(O)C(Cc1cccs1)C(=O)OCCc1ccccc1 (stereo not given),1.05% (inactive)
2,COc1ccc(NC(=S)NN=C(C)c2cccc(C(C)=NNC(=S)Nc3ccc(OC)cc3)n2)cc1,5.15% (inactive)
3,O=[N+]([O-])c1ccc(CCCCCc2ccccc2)cc1,0.6% (inactive)
4,CC1=Nc2cc(C)c(C)cc2N2C1=CC1=C(C(=O)c3cc4ccccc4cc3C1=O)C2C (stereo not given),16.2% (inactive)
5,CCCCCOc1ccc(C2=C(c3ccccc3)C(=O)C(c3ccccc3)=C2c2ccccc2)cc1,33.5% (inactive)
6,CC(C)=C1CCC(CN2CCCC2)C1=O (stereo not given),17.4% (inactive)
7,Cc1[nH]c2ccccc2c1C(c1ccccc1O)c1c(C)[nH]c2ccccc12,14.2% (inactive)
8,O=C1O/C(=C/c2ccc(O)cc2)c2ccccc21,-4.1% (inactive)
9,CN(c1ccccc1)c1nc(=[N+](C)C)ss1,17% (inactive)
10,CCN(CC)CCOCCO,-0.65% (inactive)
11,O=C(CC(=O)CC(O)(C(F)(F)F)C(F)(F)F)CC(O)(C(F)(F)F)C(F)(F)F,79.8% (active)
12,O=C(O)C(CO)NC(=O)C1CCCN1C(=O)OCc1ccccc1 (stereo not drawn) (Cbz-Pro-Ser-OH; configuration not given here),-5.7% (inactive)
13,CCOC(CN(Cc1ccccc1)CC(OCC)OCC)OCC,12.9% (inactive)
14,COc1cccc(NC(=O)CC(=O)N2N=C(n3ccc4ccccc43)CC2c2ccccc2)c1 (stereo not given),-6% (inactive)
15,CC(=O)c1cccc(C(C)=O)c1N=Cc1ccc(Cl)cc1,-26.4% (inactive)
16,O=S(=O)(Cl)C1c2ccccc2-c2ccccc21,12.5% (inactive)
17,CCCCCC/C(C=O)=C\c1ccccc1,26.6% (inactive)
18,O=S(=O)(O/C(=C(\OS(=O)(=O)C(F)(F)F)c1ccccc1)c1ccccc1)C(F)(F)F,-21.1% (inactive)
19,C=CCNCc1cc(Cl)cc(Cl)c1O,-19.1% (inactive)
20,CC(=O)N(CCc1ccccc1)C(C)(C#N)c1ccccc1 (stereo not given),-30.9% (inactive)

# Assay: NCI Yeast Anticancer Drug Screen. Data for the cln2 rad14 strain (AID 165);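 also: 0% = growth equal to vehicle treated cultures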
# Conditions: S. cerevisiae cln2 rad14 strain, at 50.0 µM, hits give high values
# Procedure, shortened: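 The screen exposed genetically defined yeast (cln2 rad14) to test compounds and scored growth inhibition relative to vehicle-treated controls.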
row,Structure (SMILES),growth inhibition
1,Cc1ccc(S(=O)(=O)C23N=NC(C)(C)C2C2CCC3C2)cc1 (stereo not given),-59.2% (inactive)
2,Cc1cc(=O)oc2c(-c3ccccc3)nnc(Cl)c12,13.9% (inactive)
3,O=C1CCC2(c3ccccc3)Nc3ncccc3N12 (stereo not given),3.85% (inactive)
4,CCOc1nc(C)cc(C(=O)OC)c1C#N,17.4% (inactive)
5,CC(=O)Nc1ccc(/C=N/Nc2c3ccccc3nc3ccccc23)cc1,-4.4% (inactive)
6,COc1c2c(cc3c1[C@@H]1Oc4c(ccc(O)c4CC=C(C)C)[C@@H]1CO3)OC(C)(C)C=C2,55.2% (inactive)
7,C=CS(=O)(=O)CCCCCCCCCCCCCC,2.1% (inactive)
8,Cc1nc(N)c2c(n1)C(Cc1ccccc1)N(C(=O)c1ccccc1)C2 (stereo not given),-24.4% (inactive)
9,CC(=O)Oc1c(C)cc2c(c1C)C(C)CN2C(C)=O (stereo not given),-18.9% (inactive)
10,Cc1c(N(C)C)ccc2c(=O)c3cccc(CC(=O)O)c3oc12,8.6% (inactive)
11,COc1cc2c(cc1OC)C(c1ccccc1CCCCl)=NCC2,10.8% (inactive)
12,CC1(C2(C)SCCS2)SCCS1,11.2% (inactive)
13,ON=C1CCN(c2ccccc2)CC1,-44.1% (inactive)
14,N/N=C(\c1ccccc1)C(Nc1ccccc1)c1ccccc1 (stereo not given),-29% (inactive)
15,CCC(O)C(CC)[N+](=O)[O-] (stereo not given),4.05% (inactive)
16,CCCCCCCCCCCCOc1ccc(Sc2ccc([N+](=O)[O-])cc2)cc1,-34.3% (inactive)
17,CC(C(=O)c1ccncc1)c1ccccn1 (stereo not given),-18.9% (inactive)
18,Cc1cccc(N2CCN(S(C)(=O)=O)CC2)c1,18.4% (inactive)
19,CC(O)(C#Cc1ccccc1)c1nc2ccccc2s1 (stereo not given),-7.65% (inactive)
20,CCc1ccc[n+](CCc2c[nH]c3ccccc23)c1,1.35% (inactive)

row,Structure (SMILES),growth inhibition
1,O=C(O)C(Cc1cccs1)C(=O)OCCc1ccccc1 (stereo not given),-10.8% (inactive)
2,COc1ccc(NC(=S)NN=C(C)c2cccc(C(C)=NNC(=S)Nc3ccc(OC)cc3)n2)cc1,-15.7% (inactive)
3,O=[N+]([O-])c1ccc(CCCCCc2ccccc2)cc1,-75.2% (inactive)
4,CC1=Nc2cc(C)c(C)cc2N2C1=CC1=C(C(=O)c3cc4ccccc4cc3C1=O)C2C (stereo not given),23.1% (inactive)
5,CCCCCOc1ccc(C2=C(c3ccccc3)C(=O)C(c3ccccc3)=C2c2ccccc2)cc1,26.9% (inactive)
6,CC(C)=C1CCC(CN2CCCC2)C1=O (stereo not given),19.2% (inactive)
7,Cc1[nH]c2ccccc2c1C(c1ccccc1O)c1c(C)[nH]c2ccccc12,18.6% (inactive)
8,O=C1O/C(=C/c2ccc(O)cc2)c2ccccc21,-15.1% (inactive)
9,CN(c1ccccc1)c1nc(=[N+](C)C)ss1,24.1% (inactive)
10,CCN(CC)CCOCCO,11.7% (inactive)
11,O=C(CC(=O)CC(O)(C(F)(F)F)C(F)(F)F)CC(O)(C(F)(F)F)C(F)(F)F,59% (inactive)
12,O=C(O)C(CO)NC(=O)C1CCCN1C(=O)OCc1ccccc1 (stereo not drawn) (Cbz-Pro-Ser-OH; configuration not given here),-1% (inactive)
13,CCOC(CN(Cc1ccccc1)CC(OCC)OCC)OCC,5.85% (inactive)
14,COc1cccc(NC(=O)CC(=O)N2N=C(n3ccc4ccccc43)CC2c2ccccc2)c1 (stereo not given),11.1% (inactive)
15,CC(=O)c1cccc(C(C)=O)c1N=Cc1ccc(Cl)cc1,-11.8% (inactive)
16,O=S(=O)(Cl)C1c2ccccc2-c2ccccc21,15.7% (inactive)
17,CCCCCC/C(C=O)=C\c1ccccc1,16.4% (inactive)
18,O=S(=O)(O/C(=C(\OS(=O)(=O)C(F)(F)F)c1ccccc1)c1ccccc1)C(F)(F)F,-4.8% (inactive)
19,C=CCNCc1cc(Cl)cc(Cl)c1O,-51.1% (inactive)
20,CC(=O)N(CCc1ccccc1)C(C)(C#N)c1ccccc1 (stereo not given),-22.4% (inactive)
